The nature of assay [1]: qHTS assay to identify small molecule agonists of the estrogen receptor alpha (ER-alpha) signaling pathway in the presence of an antagonist - cell viability counter screen (AID 1259386).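 Further: series mostly up to about 92 µM; cells exposed to compounds for 22 h at 37 °C before the viability read; nearly all actives have a fitted effect of over 30% in size.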 In outline: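 VM7Luc4E2 cells (endogenous full-length ER-alpha, 4×ERE-luciferase) were held 5 days in phenol red-free medium with 10% charcoal-stripped FBS, plated, then given 10.0nM ICI-182,780 and compounds at 15 concentrations for 22hr at 37C; viability read by CellTiter-Fluor fluorescence.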

In assay [2] the target is Progesterone receptor (Homo sapiens) (UniProt P06401). Description: qHTS assay to identify small molecule agonists of the progesterone receptor (PR) signaling pathway (AID 1346784; calls by dose curve; further: nearly all actives have a fitted effect of over 30% in size). In outline:
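Fluorescence from LiveBLAzer B/G FRET substrate cleavage (2 hr, RT) reported PR activation in PR-UAS-bla HEK 293T cells treated 16 hr at 37C/5% CO2 with compounds; medium contained 2% charcoal-stripped FBS.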
In general terms: qHTS replaces the single test concentration by a dilution series.

The target is the same in assay [3]. Nature of the assay: qHTS assay to identify small molecule antagonists of the progesterone receptor (PR) signaling pathway (AID 1346795; active means well fitted inhibition curve with a large enough effect in the signal ratio in the repeat runs, not every such curve was filed as active; the % refers to the signal ratio). In outline: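 Fluorescence intensity measured 2 hr after adding beta-lactamase FRET substrate to PR-UAS-bla HEK293T cells that had been co-treated 16 hr with compound and 1 nM R5020 (final concentration) in 2% charcoal-stripped FBS.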

Assay [4] is described as follows: qHTS assay to identify small molecule antagonists of the progesterone receptor (PR) signaling pathway - cell viability counter screen (AID 1346798). Further: series mostly up to about 92 µM; nearly all actives have a fitted effect of over 50% in size. In outline:
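CellTiter-Glo luminescence; PR-UAS-bla HEK293T, 3,000 cells/well; compound + R5020, 16 hr, 37C/5% CO2; 30 min RT before read.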

A short description of assay [5]: qHTS assay to identify small molecule agonists of the progesterone receptor (PR) signaling pathway - cell viability counter screen (AID 1346799; calls by dose curve; further: nearly all actives have a fitted effect of over 45% in size). Summed up:
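In parallel with the beta-lactamase readout, cytotoxicity toward PR-UAS-bla HEK293T cells was measured by CellTiter-Glo luminescence following 16 hr compound incubation in 2% charcoal-stripped FBS medium.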

Assay [6] is described as follows: qHTS assay to identify small molecule antagonists of the TGF-beta/Smad signaling pathway - cell viability counter screen (AID 1346824). Further: nearly all actives have a fitted effect of over 50% in size. In outline: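 Cytotoxicity counter-screen run in the same wells as the beta-lactamase Smad reporter read: CellTiter-Glo luminescence after 30 min at room temperature. HEK 293T SBE-bla cells had 5 hr compound exposure at 37 C with TGF-beta1 (0.25 ng/mL stock).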

Assay [7] in a line: qHTS assay to identify small molecule agonists of the TGF-beta/Smad signaling pathway - cell viability counter screen (AID 1346829). Further: top concentration of the series differs between compounds; nearly all actives have a fitted effect of over 45% in size. In outline: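 Luminescence from CellTiter-Glo, read after a 30 min room-temperature incubation, gives cell viability of SBE-bla HEK 293T cells treated 5 hr with compounds at 37 C.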
Assay [8] in a line: qHTS assay to identify small molecule agonists of the TGF-beta/Smad signaling pathway (AID 1346859; active means well fitted activation curve with a large enough effect in the signal ratio in the repeat runs, not every such curve was filed as active; the % refers to the signal ratio; further: series mostly up to about 77 µM). In outline: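 After overnight seeding, SBE-bla HEK 293T cells are dosed with compounds in DMSO and kept 5 hr at 37 C, 5% CO2. LiveBLAzer-type FRET substrate is then applied for 2 hr at room temperature.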
The target of assay [9] is Thyrotropin-releasing hormone receptor (Homo sapiens) (UniProt P34981). Nature of the assay: qHTS assay to identify small molecule antagonists of the thyrotropin-releasing hormone receptor (TRHR) signaling pathway (AID 1346877; active means well fitted inhibition curve with a large enough effect in the repeat runs, not every such curve was filed as active; further: series mostly up to about 51 µM). Summed up: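 TRHR-expressing HEK293 cells were seeded, cultured 18 h at 37 °C, then loaded with calcium dye for 2 h. Compounds were pre-incubated 5 min at room temperature before 1 nM TRH (final) was added, and kinetic fluorescence was recorded for 3 min.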
Sequence of Thyrotropin-releasing hormone receptor (Homo sapiens) (P34981 whole entry, looked up): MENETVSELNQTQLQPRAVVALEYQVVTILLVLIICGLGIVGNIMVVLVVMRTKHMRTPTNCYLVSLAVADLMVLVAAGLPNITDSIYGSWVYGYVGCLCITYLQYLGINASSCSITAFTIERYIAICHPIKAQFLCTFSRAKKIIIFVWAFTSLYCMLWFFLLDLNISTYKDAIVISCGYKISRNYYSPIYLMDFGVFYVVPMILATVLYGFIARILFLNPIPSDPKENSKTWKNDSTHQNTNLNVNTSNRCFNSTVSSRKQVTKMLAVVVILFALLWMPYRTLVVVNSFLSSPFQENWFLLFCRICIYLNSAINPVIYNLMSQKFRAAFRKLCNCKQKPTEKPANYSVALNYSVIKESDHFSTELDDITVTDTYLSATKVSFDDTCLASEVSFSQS

The target is the same in assay [10]. Description: qHTS assay to identify small molecule agonists of the thyrotropin-releasing hormone receptor (TRHR) signaling pathway (AID 1346891; calls by dose curve; further: series mostly up to about 58 µM). Summed up:
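Compounds were tested as agonists at 15 concentrations, in triplicate, on TRHR-Hek293 cells; calcium-sensitive dye fluorescence was recorded for 3 min following addition.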

A short description of assay [11]: Human pregnane X receptor (PXR) small molecule agonists, qHTS cell viability counter screen (AID 1346977). Further: nearly all actives have a fitted effect of over 50% in size. Summed up: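 Viability counter screen: CellTiter-Fluor signal in PXR-Luc HepG2 cells, 24hr compound exposure, 37C, 5% CO2.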
The nature of assay [12]: Caspase-3/7 induction in HepG2 cells by small molecules, qHTS assay (AID 1346978). Further: nearly all actives have a fitted effect of over 15% in size. In outline:
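Caspase-3/7 induction was measured by Caspase-Glo 3/7 luminescence (30 min, room temperature) after a 17 hr compound exposure of wild-type HepG2 cells seeded at 2,000 per well and pre-incubated 5 hr.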

Assay [13] is described as follows: Caspase-3/7 induction in CHO-K1 cells by small molecules, qHTS cell viability counter screen (AID 1346979). Further: nearly all actives have a fitted effect of over 35% in size. Further: potency means the concentration at half of the fitted maximal effect. Summed up:
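Viability readout by fluorescence (CellTiter-Fluor) on wild-type CHO-K1 cells exposed for 16hr at 37C and 5% CO2 to compounds delivered in DMSO; reagent incubated 1hr before reading.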

A short description of assay [14]: Caspase-3/7 induction in CHO-K1 cells by small molecules, qHTS assay (AID 1346980). Further: nearly all actives have a fitted effect of over 15% in size. In outline: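 Luminescent Caspase-Glo 3/7 read (30min, room temperature) quantified apoptosis induction. Cells were wild-type CHO-K1, treated with compound for 17hr at 37 C and 5% CO2.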
Assay [15] in a line: Caspase-3/7 induction in HepG2 cells by small molecules, qHTS cell viability counter screen (AID 1346981). Further: series mostly up to about 92 µM; nearly all actives have a fitted effect of over 30% in size. In outline:
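Wild-type HepG2 cells (2,000/well) were allowed to settle for 5 hr at 37 C, 5% CO2, then dosed with compounds in DMSO by pin transfer. After 16 hr at 37 C, CellTiter-Fluor was added and fluorescence read 1 hr later.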

Assay [16] deals with Nuclear receptor subfamily 1 group I member 2 (Homo sapiens) (UniProt O75469). Nature of the assay: Human pregnane X receptor (PXR) small molecule agonists, qHTS assay (AID 1346982). Further: nearly all actives have a fitted effect of over 35% in size. Further: potency means the concentration at half of the fitted maximal effect. In outline: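 PXR-Luc HepG2 cells (CYP3A4 promoter-driven luciferase) were seeded in medium with 5% charcoal-stripped FBS, left 5 hr at 37 C, then exposed to compounds in DMSO for 24 hr. Luminescence was read after ONE-Glo addition.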
Sequence of Nuclear receptor subfamily 1 group I member 2 (Homo sapiens) (O75469 whole entry, looked up): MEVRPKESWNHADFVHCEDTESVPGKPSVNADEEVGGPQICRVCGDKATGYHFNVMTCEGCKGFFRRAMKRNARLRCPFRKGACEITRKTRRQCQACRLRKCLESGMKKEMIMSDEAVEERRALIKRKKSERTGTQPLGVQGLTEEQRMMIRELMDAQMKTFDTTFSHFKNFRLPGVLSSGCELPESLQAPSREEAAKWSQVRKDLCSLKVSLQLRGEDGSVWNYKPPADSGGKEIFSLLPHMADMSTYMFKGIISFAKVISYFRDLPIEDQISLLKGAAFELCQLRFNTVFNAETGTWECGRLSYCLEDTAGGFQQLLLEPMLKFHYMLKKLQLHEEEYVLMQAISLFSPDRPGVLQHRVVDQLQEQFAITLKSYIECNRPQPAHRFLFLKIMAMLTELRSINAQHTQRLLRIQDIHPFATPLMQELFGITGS

The target in assay [17] is Thyrotropin receptor (Homo sapiens) (UniProt P16473). Description: qHTS assay to identify small molecule antagonists of the thyroid stimulating hormone receptor (TSHR) signaling pathway (AID 1259385; calls by dose curve; further: nearly all actives have a fitted effect of over 20% in size). In outline: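 Antagonist mode: compound-treated TSHR-expressing HEK293 cells were stimulated with 1.5 ng/mL TSH (final) in presence of Ro20-1724 for 30 min at RT. HTRF cAMP detection after 1 h; each compound tested at 15 concentrations, triplicate.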
Sequence of Thyrotropin receptor (Homo sapiens) (P16473 whole entry, looked up): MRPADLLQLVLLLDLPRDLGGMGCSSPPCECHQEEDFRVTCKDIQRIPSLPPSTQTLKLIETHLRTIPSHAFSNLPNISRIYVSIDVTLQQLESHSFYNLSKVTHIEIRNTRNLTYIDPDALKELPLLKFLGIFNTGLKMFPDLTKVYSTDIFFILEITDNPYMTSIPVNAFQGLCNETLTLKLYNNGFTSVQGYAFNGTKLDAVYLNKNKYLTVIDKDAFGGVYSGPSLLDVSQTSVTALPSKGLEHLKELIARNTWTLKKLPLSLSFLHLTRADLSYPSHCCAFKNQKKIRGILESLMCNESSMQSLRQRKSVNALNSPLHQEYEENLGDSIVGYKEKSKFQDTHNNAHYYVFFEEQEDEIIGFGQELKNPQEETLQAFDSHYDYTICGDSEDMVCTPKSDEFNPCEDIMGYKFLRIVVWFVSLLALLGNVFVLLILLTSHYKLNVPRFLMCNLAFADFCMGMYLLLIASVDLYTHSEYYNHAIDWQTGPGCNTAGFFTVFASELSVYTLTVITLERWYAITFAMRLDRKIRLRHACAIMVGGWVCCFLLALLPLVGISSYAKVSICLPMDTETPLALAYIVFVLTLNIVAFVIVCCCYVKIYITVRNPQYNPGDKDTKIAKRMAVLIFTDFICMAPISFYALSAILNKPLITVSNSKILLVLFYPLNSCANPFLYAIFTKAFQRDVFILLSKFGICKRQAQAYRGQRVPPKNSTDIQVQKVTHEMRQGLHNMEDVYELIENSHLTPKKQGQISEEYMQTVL

Results on 7 compounds are retold here after PubChem BioAssay (Tox21).

Where “and” joins values, the source holds several entries; their conditions need not be identical. Equal entries are not always repeated. Values without a mark were called inactive. Records with an inconclusive call do not appear. Calls of active or inactive are those of the source. Unless noted, the call rests on the fitted dose curve; in most records, active means well fitted curve in the direction sought with a large enough effect in the repeat runs; inconclusive means weak or mixed curves; inactive means no such curve, though single readings can be large; an effect the other way counts as inactive or inconclusive.

Sequence of Progesterone receptor (Homo sapiens) (P06401 whole entry, looked up): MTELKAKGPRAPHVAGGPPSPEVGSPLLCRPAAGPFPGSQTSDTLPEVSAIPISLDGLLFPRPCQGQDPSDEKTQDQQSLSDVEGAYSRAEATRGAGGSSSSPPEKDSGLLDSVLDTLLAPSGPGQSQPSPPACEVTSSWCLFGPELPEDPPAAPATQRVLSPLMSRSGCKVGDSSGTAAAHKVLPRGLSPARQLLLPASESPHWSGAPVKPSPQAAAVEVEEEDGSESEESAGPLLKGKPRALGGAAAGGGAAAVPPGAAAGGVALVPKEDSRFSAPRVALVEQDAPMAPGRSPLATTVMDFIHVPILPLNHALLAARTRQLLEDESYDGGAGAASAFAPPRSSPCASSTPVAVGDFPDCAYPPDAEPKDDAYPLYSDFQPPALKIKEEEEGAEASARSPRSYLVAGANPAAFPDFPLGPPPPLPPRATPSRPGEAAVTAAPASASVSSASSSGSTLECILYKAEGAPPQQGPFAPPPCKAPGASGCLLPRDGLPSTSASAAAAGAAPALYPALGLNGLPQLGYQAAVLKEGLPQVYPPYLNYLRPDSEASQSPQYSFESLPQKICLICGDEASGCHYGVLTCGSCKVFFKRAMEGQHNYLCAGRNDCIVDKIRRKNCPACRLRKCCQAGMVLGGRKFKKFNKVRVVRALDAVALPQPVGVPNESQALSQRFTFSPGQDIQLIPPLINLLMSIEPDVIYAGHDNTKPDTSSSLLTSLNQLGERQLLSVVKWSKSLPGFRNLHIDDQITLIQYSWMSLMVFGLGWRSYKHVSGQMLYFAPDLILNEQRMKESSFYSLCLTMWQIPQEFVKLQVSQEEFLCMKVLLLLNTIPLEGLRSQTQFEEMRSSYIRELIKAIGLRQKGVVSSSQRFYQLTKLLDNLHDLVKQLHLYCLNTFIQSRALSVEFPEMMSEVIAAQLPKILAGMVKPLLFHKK

Regarding `CCCCCOC(=O)CCCCC`, the Potency entry in assay [1], in assay [2], in assay [3], in assay [4], in assay [5] and in assay [6] was “inactive” throughout. Also, the Potency result in assay [11], in assay [12], in assay [13], in assay [15] and in [16] was “inactive” throughout. For the same compound, the outcome in assay [7], in [8], in [9], in [10] and in assay [14] was inactive.
In the case of `CC(C)(c1ccc(O)cc1)c1ccc(O)cc1`, the Potency entry in assay [17], in assay [6], in assay [11], in assay [12] and in assay [15] was “inactive” throughout. For the same compound, the result in [7], in assay [8], in assay [9], in assay [10] and in assay [14] was inactive. Besides, the Potency was 69.8 µM (active) in assay [13]; 24.1 µM (active) and 9.86 µM (active) in [16].
For `O=[N+]([O-])c1ccc(F)cc1F`, the Potency result in assay [1], in assay [2], in [3], in assay [4], in assay [5] and in assay [6] was “inactive” throughout. Also, the Potency result in [11], in assay [12], in [13], in assay [15] and in assay [16] was “inactive” throughout. Also, the call in assay [7], in [8] and in [14] was inactive.
`CC(=O)CC(C)(C)C1CCCCC1`: the Potency result in assay [4], in assay [5], in assay [6], in [11], in [12] and in assay [13] was “inactive” each time. In addition, the Potency result in assay [15] and in assay [16] was “inactive” throughout. Further, the compound was called inactive in [7], in [8], in assay [9], in [10] and in assay [14].
For the compound `COc1ccc2c(c1)CCCC2=O`, the Potency entry in assay [1], in [3], in assay [4], in assay [5], in [6] and in [11] was “inactive” each time. For the same compound, the Potency entry in assay [12], in [13], in [15] and in assay [16] was “inactive” in each case. The compound was classed as inactive in assay [7], in assay [8] and in assay [14].
Turning to `O=C(O)CNC(=O)c1ccc([N+](=O)[O-])cc1`, the Potency result in assay [1], in assay [2], in assay [3], in [4], in assay [5] and in assay [6] was “inactive” throughout. Moreover, the Potency result in assay [11], in assay [12], in assay [13], in assay [15] and in assay [16] was “inactive” in each case. In addition, the call in [7], in [8], in assay [9], in assay [10] and in [14] was inactive.
Take `CO[Si](CCCOCC1CO1)(OC)OC` (stereo not given): the Potency result in assay [1], in assay [2], in assay [3], in assay [4], in assay [5] and in assay [6] was “inactive” each time. The Potency entry in assay [11], in [12], in assay [13], in assay [15] and in assay [16] was “inactive” each time. For the same compound, the compound was classed as inactive in [7], in assay [8], in assay [9], in assay [10] and in [14].
